# Data taken from PubChem BioAssay (NCI).
# Several values for one entry are separate records, joined by “and”; a condition that tells them apart may be missing. Equal entries are not always repeated. This is part of a sample that, as a whole, favours compounds with a hit. Of some 83,000 tested, about 20% had one in any assay.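 Cells were grown in 96-well plates and exposed to the test compound at a single concentration for 48 hours; results are reported as percent growth, with values below 10 considered active.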 Activity calls are given as the source filed them.
# Experiments:
# Experiment in all cases: NCI-60 one-dose screen, 48 h (100 = growth as untreated, 0 = no growth, -100 = all killed)
# Conditions in all cases: 10 µM unless noted
# SK-MEL-2 melanoma = test system: SK-MEL-2 melanoma
# EKVX NSCLC = test system: EKVX NSCLC
# SN12C renal = test system: SN12C renal
# UO-31 renal = test system: UO-31 renal
# TK-10 renal = test system: TK-10 renal
# ACHN renal = test system: ACHN renal
# CAKI-1 renal = test system: CAKI-1 renal
# A498 renal = test system: A498 renal
# CCRF-CEM leukemia = test system: CCRF-CEM leukemia
# MOLT-4 leukemia = test system: MOLT-4 leukemia
# SR leukemia = test system: SR leukemia
# RPMI-8226 leukemia = test system: RPMI-8226 leukemia
# OVCAR-8 ovarian = test system: OVCAR-8 ovarian
# OVCAR-5 ovarian = test system: OVCAR-5 ovarian
# OVCAR-4 ovarian = test system: OVCAR-4 ovarian
# SK-OV-3 ovarian = test system: SK-OV-3 ovarian
# IGROV1 ovarian = test system: IGROV1 ovarian
# OVCAR-3 ovarian = test system: OVCAR-3 ovarian
# HS 578T breast = test system: HS 578T breast
# NCI/ADR-RES ovarian = test system: NCI/ADR-RES ovarian
Structure (SMILES),growth (SK-MEL-2 melanoma),growth (EKVX NSCLC),growth (SN12C renal),growth (UO-31 renal),growth (TK-10 renal),growth (ACHN renal),growth (CAKI-1 renal),growth (A498 renal),growth (CCRF-CEM leukemia),growth (MOLT-4 leukemia),growth (SR leukemia),growth (RPMI-8226 leukemia),growth (OVCAR-8 ovarian),growth (OVCAR-5 ovarian),growth (OVCAR-4 ovarian),growth (SK-OV-3 ovarian),growth (IGROV1 ovarian),growth (OVCAR-3 ovarian),growth (HS 578T breast),growth (NCI/ADR-RES ovarian)
Clc1nc(Oc2ccccc2)nc(-c2cn(-c3ccccc3)c3ccccc23)n1,-49.5% (active),81.3% (inactive),85.9% (inactive),17% (inactive),114% (inactive),68.7% (inactive),13.4% (inactive),128% (inactive),27.2% (inactive),47% (inactive),-31.7% (active),49.1% (inactive),38.8% (inactive),101% (inactive),98.8% (inactive),103% (inactive),28.3% (inactive),7.87% (active),44.1% (inactive),84.9% (inactive)
CN(C)c1ccc2nc3ccc(=[N+](C)C)cc-3sc2c1,20% (inactive) and 47.3% (inactive) and 79.6% (inactive),41.7% (inactive) and 46.9% (inactive),24.3% (inactive) and 12.5% (inactive) and 9.23% (active),62.3% (inactive) and 57.2% (inactive) and 78.6% (inactive),58.1% (inactive) and 73.9% (inactive) and 110% (inactive),24.6% (inactive) and 24.4% (inactive) and 83% (inactive),30.9% (inactive) and 23.4% (inactive) and 83.2% (inactive),58.4% (inactive) and 75.9% (inactive),2.85% (active) and 26.7% (inactive) and 24% (inactive),24.4% (inactive) and 21.7% (inactive) and 32.9% (inactive),29.2% (inactive) and 39.6% (inactive) and 51.5% (inactive),40.4% (inactive) and 34.1% (inactive) and 40.2% (inactive),3.76% (active) and 0.437% (active) and 8.05% (active),17.7% (inactive) and 14.5% (inactive) and 30.6% (inactive),8.61% (active) and -18% (active) and 10.4% (inactive),41.4% (inactive) and 60% (inactive) and 73.2% (inactive),9.73% (active) and 1.01% (active) and 43.1% (inactive),0.379% (active) and -3.68% (active) and 10.2% (inactive),49.8% (inactive) and 111% (inactive),12.1% (inactive) and 10.9% (inactive) and 13.9% (inactive)
Nc1ccccc1Nc1ccccc1,133% (inactive) and 78.1% (inactive),96.4% (inactive),70% (inactive) and 72.6% (inactive),45.3% (inactive) and 49.6% (inactive),111% (inactive) and 88.4% (inactive),85.5% (inactive) and 75.2% (inactive),73.3% (inactive),105% (inactive),31.8% (inactive) and 25.3% (inactive),53.5% (inactive) and 88.3% (inactive),68.2% (inactive) and 72.1% (inactive),42.3% (inactive) and 29.1% (inactive),95.7% (inactive) and 92.3% (inactive),129% (inactive) and 115% (inactive),93.7% (inactive) and 88.9% (inactive),114% (inactive) and 106% (inactive),100% (inactive) and 109% (inactive),79.8% (inactive) and 57% (inactive),89.1% (inactive) and 102% (inactive),88% (inactive) and 84.7% (inactive)
CNC(=O)c1ccc(C)c(-n2c(C)cc(OCc3ccc(F)cc3F)c(Br)c2=O)c1,89.3% (inactive),78.7% (inactive) and 87.7% (inactive),83.7% (inactive) and 86.1% (inactive),52.5% (inactive) and 71.8% (inactive),74.6% (inactive) and 102% (inactive),68.6% (inactive) and 88.2% (inactive),62.9% (inactive) and 79.1% (inactive),78.7% (inactive),77.4% (inactive) and 89.1% (inactive),78.8% (inactive) and 91.8% (inactive),64.9% (inactive) and 85.9% (inactive),48.2% (inactive) and 74% (inactive),70.3% (inactive) and 86.8% (inactive),77.1% (inactive) and 86.2% (inactive),73.7% (inactive) and 84.9% (inactive),76.4% (inactive) and 91.3% (inactive),84.6% (inactive) and 92% (inactive),85.1% (inactive) and 101% (inactive),103% (inactive),80.5% (inactive) and 80.7% (inactive)
